High-throughput results from PubChem BioAssay.
GoLoco inh red – blocks human Gai1 binding to RGS12 GoLoco peptide, red readout | P63096 | Gai1:RGS12 GoLoco peptide FP, rhodamine, 10 min | Potency, µM (top dose mostly 61.6 µM), inactives show top-dose activity, negative = inhibition, actives largely listed as inhibitors | 230,000 tested, 0.44% active | AID 880; active = well fitted inhibition curve with a large enough effect, not every such curve was filed as active; inactive = no such curve, though single readings can be large or run the other way; note: potency is the fitted concentration of half-maximal effect; % is set by controls: 0 for no effect and ±100 for the full control effect; nearly all actives have a fitted effect of over 30% in size
IL2 activator – activators of IL-2 | IL-2 activation reporter assay, cell-based qHTS; stimulated with anti-CD3/CD4/CD28 beads; in transgenic mouse T cells | activation, % (series mostly up to about 46 µM) | AID 652025 | 360,000 tested, 0.065% active; in the data active = activation above about 50%; inconclusive = mostly about 30% to 49%; note: 0% is about no effect
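Unstimulated transgenic mouse T cells preincubated 60 min with compound, then stimulated with anti-CD3/anti-CD4-coated beads plus anti-CD28 for 18 h at 37 degrees C. IL-2 response read as EGFP and DsRed fluorescence by plate cytometry.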
KAT2A inh – blocks human GCN5L2 histone acetyltransferase | 390,000 tested, 0.21% active | Potency, µM (top dose mostly 58.9 µM), for the others: at the highest dose activity change, negative = inhibition, usual class: inhibitors | GCN5L2 HAT assay, ThioGlo1 CoA-SH fluorescence | Q92830 | AID 504327; note: potency is the fitted concentration of half-maximal effect; % is set by controls: 0 for no effect and ±100 for the full control effect
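qHTS, 1536-well. 20nM enzyme, pH 7.5 HEPES/EDTA/Tween-20 buffer; 15 min compound preinc., RT. Start: 75uM H3(1-25), 70uM AcCoA, 50uM ThioGlo1. Read Ex340/Em540 at t=0 (autofluorescence flag) and t=20 min.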
Vif-A3F inh – Vif-A3F binding inhibition. Potency, µM (highest dose often 46.1 µM), for the others: at the highest dose activity, negative = active. HeLa A3F-eYFP + Vif (tagged APOBEC3F with the HIV-1 protein that degrades it), YFP fluorescence increase. 390,000 tested, 0.2% active. AID 602313; note: potency is the fitted concentration of half-maximal effect; % of control where 0% means no effect; nearly all actives have a fitted effect of over 65% in size
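HeLa cells stably expressing A3F-eYFP plus Vif, plated and incubated overnight at 37 deg C, then exposed to compounds overnight at 37 deg C. Blocked degradation read as raised yellow fluorescence (Ex 488/Em 500-530).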
PKM2 act – PKM2 (human) enzyme activation | P14618 | purified PKM2, Kinase-Glo ATP luminescence, activation; response scale: 0% is enzyme alone, no compound | Potency, µM (highest dose often 57.5 µM), inactives show at the highest dose activation, usual class: activators | 260,000 tested, 0.34% active | AID 1631; note: potency is the fitted concentration of half-maximal effect; % is set by controls: 0 for no effect and ±100 for the full control effect; nearly all actives have a fitted effect of over 55% in size
Target sequence (P14618 whole entry, looked up): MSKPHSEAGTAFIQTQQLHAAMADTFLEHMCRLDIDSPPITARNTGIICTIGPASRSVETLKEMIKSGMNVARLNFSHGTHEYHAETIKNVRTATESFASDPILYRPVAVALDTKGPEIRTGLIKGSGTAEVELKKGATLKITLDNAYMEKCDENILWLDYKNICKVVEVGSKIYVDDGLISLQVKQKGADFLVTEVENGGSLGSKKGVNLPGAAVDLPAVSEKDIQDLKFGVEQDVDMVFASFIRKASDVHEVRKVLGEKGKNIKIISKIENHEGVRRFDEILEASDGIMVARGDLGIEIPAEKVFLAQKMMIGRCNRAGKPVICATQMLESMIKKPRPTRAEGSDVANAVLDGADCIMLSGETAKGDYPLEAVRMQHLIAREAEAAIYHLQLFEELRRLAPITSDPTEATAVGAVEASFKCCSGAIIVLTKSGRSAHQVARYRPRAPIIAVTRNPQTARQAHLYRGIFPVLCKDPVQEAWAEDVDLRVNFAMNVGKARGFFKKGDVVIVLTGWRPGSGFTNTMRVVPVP
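Kinase-Glo luminescence reports ATP generated from ADP (0.1 mM) and PEP (0.5 mM) by purified hPK-M2 after 1 h at room temperature, pH 7.2 imidazole buffer; intermediate enzyme activity allows detecting inhibitors and activators.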
Vif-APOBEC3G blk – inhibitors of Vif-APOBEC3G interaction | Q9HC16 | Potency, µM (top dose mostly 46.1 µM), for inactives: at the top dose activity, negative = active, usual class: inhibitors | HeLa A3G-eYFP + Vif (tagged APOBEC3G with the HIV-1 protein that degrades it), YFP fluorescence, overnight | 410,000 tested, 0.076% active | AID 602310; note: potency is the fitted concentration of half-maximal effect; % is set by controls: 0 for no effect and ±100 for the full control effect; nearly all actives have a fitted effect of over 60% in size
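HeLa cells stably expressing Vif and C-terminally eYFP-tagged A3G, seeded overnight at 37 deg C, then exposed to compound by pintool overnight at 37 deg C. Rise in yellow fluorescence (Ex 488/Em 500-530, Acumen) marks blocked Vif-driven A3G degradation.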
* = called active by the depositor; ? = inconclusive; / = no result given; ! = a repeat was not active; [ ] = remark or other dose. An excerpt weighted towards active compounds, which were near 0.77% of everything screened. Unless noted, calls come from the whole dose curve; as a rule, active = well fitted curve in the direction sought with a large enough effect; inconclusive = small, poorly fitted or top-dose-only effect, or another doubt; inactive = no such curve, though single readings can be large; an effect the other way counts as inactive or inconclusive.

SMILES | GoLoco inh red | IL2 activator | KAT2A inh | Vif-A3F inh | PKM2 act | Vif-APOBEC3G blk
CCn1c2ccccc2c2cc(NC(=O)CSc3nnc(-c4cccc(OC)c4)n3N)ccc21 | 11% | -1 | -1% | -8% | 6% | -7%
N#Cc1c(N)sc2c1CCCCCC2 | / | -2 | -7% | -5% | -1% | 0%
Cc1ccc(C(=O)NCCn2c(N)c(C#N)c3nc4ccccc4nc32)cc1 | 11% | 54* | ? | 22µM* | ? | ?
O=C(Nc1nc([C@@H]2O[C@H](CO)[C@@H](O)[C@H](O)[C@H]2O)cs1)NC(c1ccccc1)c1ccccc1 | / | 0 | / | / | / | -4%
COc1cc(OC)cc(C(=O)N/N=C(\C)CC(=O)Nc2ccccn2)c1 | / | 2 | -9% | -3% | / | 3.5µM*
CCN(CC)c1ccc2cc(-c3nc4ccccc4[nH]3)c(=O)oc2c1 | 9% | 14 | -1% | -349% | 3% | ?
Nc1nc(-c2ccco2)c(-c2ccco2)s1 | -1% | -6 | -7% | -12% | 22µM* | -4%
O=c1c(O)cc(C2Oc3cc(O)cc(O)c3CC2O)cc2c(C3Oc4cc(O)cc(O)c4CC3O)cc(O)c(O)c12 (centres undefined) | -19% | / | 13µM* | / | / | /
COc1ccc(C(=O)c2sc3nc(-c4ccc(C)cc4)cc(C(F)(F)F)c3c2N)cc1 | / | / | -1% | 1.3µM* | / | 8.9µM*
CCOc1cc(/C=C2\C(=N)N3N=C(S(=O)(=O)CC)SC3=NC2=O)ccc1OC(=O)c1ccco1 | / | 24 | -29% | ? | / | 0%
CC(=O)OCCn1c(C)[n+](CCOC(C)=O)c2cc(Cl)c(Cl)cc21 | 13µM* | 0 | -16% | 14% | -2% | 5%
Cc1cc(=O)c2c(O)c3c(O)cc(O)c4c5c(O)cc(O)c6c(O)c7c(=O)cc(C)c8c1c2c(c34)c(c65)c78 | 4.5µM* | / | 18µM* | / | / | /
Cc1cc(-c2ccc(N=Nc3c(S(=O)(=O)O)cc4cc(S(=O)(=O)O)cc(N)c4c3O)c(C)c2)ccc1N=Nc1c(S(=O)(=O)O)cc2cc(S(=O)(=O)O)cc(N)c2c1O | / | / | 11µM* | / | / | /
CCCOc1cccc(C2C(C(=O)c3cc4ccccc4o3)=C(O)C(=O)N2c2cc(C)on2)c1 (centres undefined) | / | 0 | ? | ? | / | -2%
CC1CCCC2(C1)NC(=S)N(c1ccccc1)N2 (centres undefined) | 6% | 0 | -5% | 9% | 0% | -10%
Cc1c(Cl)cccc1NC(=O)CN1C(=O)CSc2ncccc21 | 9% | / | -8% | / | 10% | /
N#CC(C#N)=Cc1ccc(-c2ccc(S(=O)(=O)N=C(N)N)cc2)o1 | 24% | 0 | 7% | 0% | 18µM* | -2%
O=C1c2ccccc2C(=O)c2c(NC3CCCCC3)ccc(Nc3ccc(S(=O)(=O)O)cc3)c21 | 3.5µM* | / | / | / | / | /
CSc1nc(N)nc(SCC(=O)Nc2ccc(Cl)cc2)c1C#N | 53% | -1 | -11% | -5% | 4µM* | 1%
Cc1ccc2c(c1)sc(-c1ccc(N(C)C)cc1)[n+]2C | / | -2 | -12% | 22µM* | / | ?
COc1ccc(C(=O)Nc2cc([N+](=O)[O-])ccc2N2CCCC2)cc1 | 15% | 0 | -5% | 1% | -18% | -4%
Cc1ccccc1C(=O)N=c1ccn(-c2nc3ccccc3nc2NS(=O)(=O)c2ccc(F)cc2)cc1 | / | -1 | -3% | ? | / | -17%
O=C(OCc1nnc(-c2cccs2)o1)c1cccnc1Cl | / | 1 | -3% | -17% | / | 4%
CCCCCCCC/C=C\CCCCCCCC(=O)OC[C@@H](O)COP(=O)(O)O | 0% | / | -13% | / | / | /
CC1Cc2ccccc2N1c1ncnc2c1nnn2Cc1ccccc1 (centres undefined) | -14% | 2 | 22µM* | -2% | -4% | 3%
SMILES | GoLoco inh red | IL2 activator | KAT2A inh | Vif-A3F inh | PKM2 act | Vif-APOBEC3G blk
Cc1c(C)c2ccc(OCC(=O)N[C@@H](Cc3c[nH]c4ccccc34)C(=O)O)cc2oc1=O | / | 0 | -15% | 0% | -1% | 0%
COc1ccccc1CCNC(C)CCc1ccc(O)cc1 (centres undefined) | / | 0 | -7% | -10% | 1% | 0%
COc1ccc(-n2cccc2/C=C2/NC(=O)N(c3cccc(Cl)c3)C2=O)cc1 | 3.5µM* | -1 | -13% | -14% | 2% | 1%
COc1ccc(S(=O)(=O)N2CCCN(CC(=O)Nc3cc(NC(C)=O)ccc3OC)CC2)cc1 | 1% | -1 | -24% | -6% | 0% | 5%
CC(=O)n1c(C=Nc2ccc(Cl)cc2)c(O)c2ccccc21 | -37% | 84* | -3% | ? | 16% | -14%
CC(=O)Nc1ccc(S(=O)(=O)c2cc(O)ccc2O)cc1 | / | -1 | 3% | ? | 16% | -7%
O=C(Nc1ccc(Cl)cc1)/C(=C/c1cccc(O)c1)c1nc2ccccc2s1 | 61% | -1 | -2% | ? | 0% | -25%
CCc1nc2ccc(C(=O)NCCN3CCNC3=O)cn2c1N(C)Cc1ccc(OC)cc1 | / | 0 | / | / | / | 2%
Nc1ncc(-c2ccccc2)c(-c2ccc(OCc3ccccc3)cc2O)n1 | 4% | 1 | -8% | -7% | -1% | 1%
Cc1ccc(C(=O)CSc2nnc(-c3ccco3)n2Cc2ccccc2)cc1 | 10% | -1 | -4% | 9% | -1% | -1%
COc1cc(-c2ccc(N=Nc3ccc4c(S(=O)(=O)O)cc(S(=O)(=O)O)c(N)c4c3O)c(OC)c2)ccc1N=Nc1ccc2c(S(=O)(=O)O)cc(S(=O)(=O)O)c(N)c2c1O | 30% | / | 4µM* | / | / | /
CCn1cc([N+](=O)[O-])c(C(=O)N2N=C(c3ccc(O)c(OC)c3)CC2c2ccccc2O)n1 (centres undefined) | 44% | -2 | -8% | -3% | 18µM* | -3%
CCOC(=O)COc1ccc(C2C(C(=O)OC)=C(C)NC3=C2C(=O)c2ccccc23)cc1Cl (centres undefined) | / | / | 5% | -1% | / | -10%
CCCCOc1nc2ccccc2nc1NS(=O)(=O)c1ccc(F)cc1 | / | 0 | 0% | 10µM* | / | -25%
CC(C)N(C1=CC(=O)OC12CCCCC2)C(C)C | 3% | 1 | -7% | 3% | -3% | -4%
